Measurements reported in PubChem BioAssay (Tox21).
Several values for one entry are separate records, joined by “and”; a condition that tells them apart may be missing. Identical values can stand only once. Results filed as inconclusive are left out. Some structures have more than one record in an assay (separate samples or runs), and their calls can disagree. Activity calls are given as the source filed them. Unless noted, calls come from the whole dose curve; as a rule, active = well fitted curve in the direction sought with a large enough effect in the repeat runs; inconclusive = weak or mixed curves; inactive = no such curve, though single readings can be large; an effect the other way counts as inactive or inconclusive.

Legend:
[1] = qHTS assay to identify small molecule antagonists of the retinoid acid receptor (RAR) signaling pathway - cell viability counter screen (AID 1159551); note: nearly all actives have a fitted effect of over 35% in size; note: potency is the fitted concentration of half-maximal effect
Method in brief: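 Following overnight attachment, C3RL4 reporter cells received DMSO-dissolved compounds and then retinol (1 uM final). Six hours later at 37 C, ATP content was measured by CellTiter-Glo luminescence.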

[2] = qHTS assay to identify small molecule antagonists of the retinoic acid receptor (RAR) signaling pathway (AID 1159552; note: nearly all actives have a fitted effect of over 50% in size; note: potency is the fitted concentration of half-maximal effect)
Method in brief: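 RARE-luc C3RL4 cells; cpds + 1 uM (final) retinol, 6 hr, 37 C/5% CO2; luciferase reagent, 30 min RT, luminescence readout. Inhibitors of retinol-driven signal scored.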

[3] = qHTS assay to identify small molecule agonists of the retinoic acid receptor (RAR) signaling pathway (AID 1159553); settings: C3RL4 RARE luciferase reporter, agonist, 6 h; activation: at 73.3 µM (top of the series) unless noted
Method in brief: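 Cell line C3RL4, RARE luciferase reporter. Treatment: compounds in DMSO, 6 hr, 37 C, 5% CO2, after overnight plating. Detection: luminescence, 30 min RT after reagent.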

[4] = qHTS assay to identify small molecule antagonists of the estrogen related receptor (ERR) signaling pathway from Tox21 library - cell viability counter screen (AID 1224834); note: nearly all actives have a fitted effect of over 30% in size; note: potency is the fitted concentration of half-maximal effect
Method in brief: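 Viability readout (CellTiter-Fluor fluorescence, 30 min at 37 C) multiplexed with the ERR assay; cells treated 17.5 h at 37 C with compounds delivered in DMSO.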

[5] = biological target: Luciferin 4-monooxygenase (Photinus pyralis) (UniProt P08659); test: qHTS assay to identify small molecule inhibitors of firefly luciferase (AID 1224835); note: nearly all actives have a fitted effect of over 25% in size; note: potency is the fitted concentration of half-maximal effect
Method in brief: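 Inhibition of purified Photinus luciferase is measured by luminescence. Substrate levels (D-luciferin, ATP) sit at their KM values. Each compound is tested in a concentration series.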

[6] = qHTS assay to identify small molecule agonists of the constitutive androstane receptor (CAR) signaling pathway - cell viability counter screen (AID 1224836); note: nearly all actives have a fitted effect of over 45% in size; note: potency is the fitted concentration of half-maximal effect
Method in brief: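 HepG2 cells stably carrying hCAR and a CYP2B6-2.2kb reporter were plated 4 h, then given compounds at 15 concentrations plus PK11195 (final 0.75 uM). After 23 h at 37 C, viability was read by CellTiter-Fluor fluorescence.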

[7] = qHTS assay to identify small molecule antagonists of the constitutive androstane receptor (CAR) signaling pathway - cell viability counter screen (AID 1224837); note: nearly all actives have a fitted effect of over 45% in size; note: potency is the fitted concentration of half-maximal effect
Method in brief: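 Fluorescence from CellTiter-Fluor served as the viability signal. Human hepatoma HepG2 cells stably bearing hCAR and CYP2B6-2.2kb received compound plus CITCO (50 nM final) for 23 hr.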

[8] = biological target: Nuclear receptor subfamily 1 group I member 3 (Homo sapiens) (UniProt Q14994); test: qHTS assay to identify small molecule antagonists of the constitutive androstane receptor (CAR) signaling pathway (AID 1224838); note: nearly all actives have a fitted effect of over 40% in size; note: potency is the fitted concentration of half-maximal effect
Method in brief: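 Quantitative HTS in double-stable HepG2-CYP2B6-hCAR cells. After 4 h plating, cells get compound (15 concentrations) and CITCO at 50 nM final, incubate 24 h at 37 C, then ONE-Glo luminescence is read.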

[9] = biological target: Nuclear receptor subfamily 1 group I member 3 (Homo sapiens) (UniProt Q14994); test: qHTS assay to identify small molecule agonists of the constitutive androstane receptor (CAR) signaling pathway (AID 1224839); note: nearly all actives have a fitted effect of over 15% in size; note: potency is the fitted concentration of half-maximal effect;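 for activation: HepG2 cells stably carrying human CAR and a CYP2B6 luciferase reporter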
Method in brief: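 HepG2 cells stably expressing hCAR and a CYP2B6-2.2kb luciferase reporter were treated with compounds at 15 concentrations plus 0.75 uM PK11195 (final) for 24 h at 37 C; luminescence was read after ONE-Glo addition.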

[10] = qHTS assay to identify small molecule antagonists of the estrogen related receptor signaling pathway with the pleiotropic PPARgamma coactivator (PGC) from Tox21 10K library - cell viability counter screen (AID 1224840; active = well fitted cell-killing curve with a large enough effect in the repeat runs, not every such curve was filed as active; note: nearly all actives have a fitted effect of over 40% in size; note: potency is the fitted concentration of half-maximal effect)
Method in brief: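 Compounds in DMSO, alongside positive and negative controls, were pinned onto PGC/ERR cells (2,000 per well). Exposure lasted 17.5 hours at 37 C, followed by a 30-minute CellTiter-Fluor incubation and fluorescence reading.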

[11] = biological target: Thyrotropin receptor (Homo sapiens) (UniProt P16473); test: qHTS assay to identify small molecule agonists of the thyroid stimulating hormone receptor (TSHR) signaling pathway (AID 1224843; calls by dose curve; note: nearly all actives have a fitted effect of over 45% in size)
Method in brief: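 HEK293 cells stably bearing the thyrotropin receptor were plated at 800 cells/well and challenged with compound (30 min, RT). Accumulated cAMP was quantified via cAMP-d2 competing for cryptate-tagged antibody.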

[12] = qHTS assay to identify small molecule agonists of the hypoxia (HIF-1) signaling pathway - cell viability counter screen (AID 1224844; calls by dose curve; note: nearly all actives have a fitted effect of over 50% in size; note: potency is the fitted concentration of half-maximal effect)
Method in brief: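 Luminescent ATP content (CellTiter-Glo, 30 min, room temperature) served as the viability measure in HRE-bla ME-180 cells exposed to compounds for 17 hrs in low-serum medium (0.5% dialyzed FBS).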

[13] = qHTS assay to identify small molecule agonists of the estrogen related receptor signaling pathway with the pleiotropic PPARgamma coactivator (PGC) from Tox21 10K library (AID 1224842); note: nearly all actives have a fitted effect of over 15% in size; note: potency is the fitted concentration of half-maximal effect
Method in brief: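 Luminescence from One-Glo (30 min, room temperature) measured after PGC/ERR cells had 18 h at 37 C with pinned compound (23 nL in DMSO). Cells had been seeded at 2,000 per well and pre-incubated 6 h.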

[14] = qHTS assay to identify small molecule antagonists of the estrogen related receptor signaling pathway with the pleiotropic PPARgamma coactivator (PGC) from Tox21 10K library (AID 1224841; call rule not given here; note: actives are mostly falling curves and most rising ones were filed inactive; nearly all actives have a fitted effect of over 50% in size; note: potency is the fitted concentration of half-maximal effect)
Method in brief: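 Compound exposure ran 18 hours at 37 C in PGC/ERR cells (2,000/well) that had first rested 6 hours in a 37 C/5% CO2 incubator. Luciferase activity was then detected with One-Glo after a 30-minute room-temperature step.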

[15] = qHTS assay to identify small molecule agonists of the RXR signaling pathway - cell viability counter screen (AID 1159529);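 note: HEK 293T cells carrying an RXR-alpha UAS beta-lactamase reporter; nearly all actives have a fitted effect of over 50% in size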
Method in brief: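 RXR-alpha-UAS-bla HEK 293T cells in medium with 2% charcoal-stripped FBS were preincubated 5 hr, then exposed to compounds for 16 hr at 37 C. Viability was read as CellTiter-Glo luminescence after 30 min at room temperature.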

[16] = qHTS assay to identify small molecule antagonists of the estrogen related receptor (ERR) signaling pathway - cell viability counter screen (AID 1224818);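 note: viability measured after 17.5 h of compound exposure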
Method in brief: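 Here, ERR cells are plated at 2,000 cells per well, allowed 6 h to attach, and treated with compounds in DMSO for 17.5 h at 37 C. CellTiter-Fluor is then added and fluorescence read after 30 min.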

[17] = qHTS assay to identify small molecule antagonists of the estrogen related receptor (ERR) signaling pathway (AID 1224819)
Method in brief: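 LOPAC library screened for antagonism as reduced One-Glo luminescence in ERR reporter cells (2,000/well). Compounds were added after 6 h pre-incubation and left 18 h at 37C; reading followed a 30 min room-temperature reagent step.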

[18] = qHTS assay to identify small molecule agonists of the estrogen related receptor (ERR) signaling pathway (AID 1224820)
Method in brief: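 Quantitative HTS of the LOPAC library used NTP ERR reporter cells treated 18 h at 37 C. Signal is luminescence after One-Glo addition and a 30 min room-temperature incubation.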

[19] = test system: estrogen-related receptor alpha (ERRalpha) with PGC-1alpha coactivator, human; test: qHTS assay to identify small molecule antagonists of the estrogen related receptor signaling pathway with the pleiotropic PPARgamma coactivator (PGC) (AID 1224821; calls by dose curve)
Method in brief: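 Quantitative HTS for antagonism: PGC/ERR cells received compounds after 6 h attachment and were incubated 18 h at 37 C, with luminescence (One-Glo) as the endpoint.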

[20] = qHTS assay to identify small molecule agonists of the estrogen related receptor signaling pathway with the pleiotropic PPARgamma coactivator (PGC) (AID 1224823)
Method in brief: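 Cell-based luciferase assay in the NTP-supplied PGC/ERR line, 2,000 cells/well; 18 h compound exposure at 37 C, luminescence after One-Glo.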
% is set by controls: 0 for no effect and ±100 for the full control effect.

Nuclear receptor subfamily 1 group I member 3 (Homo sapiens), sequence (Q14994 whole entry, looked up): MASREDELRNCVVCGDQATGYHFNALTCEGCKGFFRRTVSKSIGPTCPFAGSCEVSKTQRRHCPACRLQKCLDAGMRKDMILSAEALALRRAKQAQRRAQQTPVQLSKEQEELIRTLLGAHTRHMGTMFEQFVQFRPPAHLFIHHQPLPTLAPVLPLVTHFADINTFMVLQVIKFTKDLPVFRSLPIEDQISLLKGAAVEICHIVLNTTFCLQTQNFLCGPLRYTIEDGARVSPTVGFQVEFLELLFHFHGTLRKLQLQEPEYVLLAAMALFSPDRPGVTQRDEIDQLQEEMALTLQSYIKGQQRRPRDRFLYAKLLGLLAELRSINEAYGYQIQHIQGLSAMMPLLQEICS
Luciferin 4-monooxygenase (Photinus pyralis), sequence (P08659 whole entry, looked up): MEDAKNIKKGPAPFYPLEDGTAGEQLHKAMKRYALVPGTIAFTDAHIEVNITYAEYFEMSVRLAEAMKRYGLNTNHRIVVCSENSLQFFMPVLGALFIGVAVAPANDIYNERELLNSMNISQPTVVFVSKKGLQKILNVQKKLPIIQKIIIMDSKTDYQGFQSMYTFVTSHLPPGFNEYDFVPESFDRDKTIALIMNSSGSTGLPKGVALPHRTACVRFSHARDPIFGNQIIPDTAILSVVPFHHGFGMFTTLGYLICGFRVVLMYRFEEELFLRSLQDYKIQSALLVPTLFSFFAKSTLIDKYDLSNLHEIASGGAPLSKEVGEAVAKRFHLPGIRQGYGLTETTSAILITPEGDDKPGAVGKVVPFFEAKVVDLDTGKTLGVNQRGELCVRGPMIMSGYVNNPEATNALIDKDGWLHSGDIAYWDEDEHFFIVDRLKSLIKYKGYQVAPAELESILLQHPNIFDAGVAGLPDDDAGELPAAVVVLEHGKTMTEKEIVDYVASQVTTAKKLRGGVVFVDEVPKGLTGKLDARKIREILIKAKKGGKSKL
Thyrotropin receptor (Homo sapiens), sequence (P16473 whole entry, looked up): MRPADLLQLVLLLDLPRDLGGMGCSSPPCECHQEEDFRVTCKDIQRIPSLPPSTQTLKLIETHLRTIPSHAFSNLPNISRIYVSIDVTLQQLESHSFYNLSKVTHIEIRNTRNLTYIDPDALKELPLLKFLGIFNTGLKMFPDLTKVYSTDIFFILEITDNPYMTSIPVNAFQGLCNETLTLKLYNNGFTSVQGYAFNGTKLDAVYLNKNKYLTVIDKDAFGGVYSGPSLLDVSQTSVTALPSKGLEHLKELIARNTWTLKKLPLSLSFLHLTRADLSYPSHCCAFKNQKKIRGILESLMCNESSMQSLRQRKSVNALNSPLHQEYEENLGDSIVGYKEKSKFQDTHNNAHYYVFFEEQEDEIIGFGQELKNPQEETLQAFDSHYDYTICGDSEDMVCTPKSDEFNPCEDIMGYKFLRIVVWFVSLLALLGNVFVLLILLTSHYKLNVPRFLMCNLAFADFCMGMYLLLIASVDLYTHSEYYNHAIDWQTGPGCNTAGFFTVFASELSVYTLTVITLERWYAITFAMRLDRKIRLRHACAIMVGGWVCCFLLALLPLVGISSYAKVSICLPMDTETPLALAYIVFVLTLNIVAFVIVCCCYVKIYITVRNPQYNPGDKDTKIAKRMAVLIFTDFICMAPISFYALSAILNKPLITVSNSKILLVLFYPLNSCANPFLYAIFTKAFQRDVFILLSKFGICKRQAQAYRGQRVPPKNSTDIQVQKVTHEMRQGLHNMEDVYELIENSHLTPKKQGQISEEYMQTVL

CCCCC(CC)COC(=O)CCCCC(=O)OCc1ccccc1 (configuration not stated)
inactive: Potency [1] | Potency [2] | Potency [3] | Potency [4] | Potency [5] | Potency [6] | Potency [7] | Potency [8] | Potency [9] | Potency [10] | Potency [11] | Potency [12]

CCOC(=O)Cn1cccc1-c1nc(-c2ccc(OC)cc2)c(-c2ccc(OC)cc2)s1
inactive: Potency [1] | Potency [2] | Potency [3] | Potency [4] | Potency [5] | Potency [6] | Potency [7] | Potency [10] | Potency [12]

Cc1nc2n(c(=O)c1CCN1CCC(c3noc4cc(F)ccc34)CC1)CCCC2
inactive: Potency [1] | Potency [2] | Potency [3] | Potency [4] | Potency [5] | Potency [6] | Potency [7] | Potency [11] | Potency [12]

CN(C)Cc1cc(C(C)(C)C)c(O)c(C(C)(C)C)c1
inactive: Potency [1] | Potency [2] | Potency [3] | Potency [4] | Potency [6] | Potency [7] | Potency [10] | Potency [13]

O=c1[nH]c(=O)n([C@H]2C[C@H](O)[C@@H](CO)O2)cc1F
inactive: Potency [1] | Potency [2] | Potency [3] | Potency [4] | Potency [6] | Potency [7] | Potency [10] | Potency [11] | Potency [12]

CCc1ccc(Br)cc1
inactive: Potency [1] | Potency [2] | Potency [3] | Potency [5] | Potency [6] | Potency [7] | Potency [9] | Potency [10] | Potency [14] | Potency [13] | Potency [11] | Potency [12]

Nc1nc(-c2ccccc2)cs1
inactive: Potency [15] | Potency [4] | Potency [6] | Potency [7] | Potency [10] | Potency [13] | Potency [11]
active: Potency [5] 31.6 µM

C=CCn1c(=O)n(CC=C)c(=O)n(CC=C)c1=O
inactive: Potency [1] | Potency [2] | Potency [3] | Potency [4] | Potency [6] | Potency [7] | Potency [11] | Potency [12]

Cc1cc(C)c(/C=C2\C(=O)Nc3ccccc32)[nH]1
inactive: Potency [1] | Potency [2] | Potency [3] | outcome [16] | Potency [17] | outcome [18] | Potency [19] | outcome [20] | Potency [4] | Potency [6] | Potency [7] | Potency [10] | Potency [14] | Potency [13] | Potency [11]

O=C1NC(=O)[C@@H]2CC=CC[C@H]12
inactive: Potency [1] | Potency [2] | Potency [3] | Potency [4] | Potency [6] | Potency [7] | Potency [9] | Potency [10] | Potency [11]
active: Potency [12] 19.5 µM

O=S(=O)(O)c1ccc(N=Nc2c(O)ccc3ccccc23)cc1
inactive: Potency [3] | Potency [8] | Potency [9]
active: Potency [5] 35.6 µM | Potency [7] 30.6 µM | Potency [10] 48.6 µM | Potency [12] 12.3 µM

c1ccc(SSc2ccccc2)cc1
active: Potency [8] 43.6 µM
inactive: Potency [1] | Potency [4] | Potency [6] | Potency [7] | Potency [9] | Potency [10] | Potency [12]

CCCCN(CCCC)CC(O)c1cc(Cl)cc2c1-c1ccc(Cl)cc1/C2=C/c1ccc(Cl)cc1 (configuration not stated)
active: Potency [4] 26.6 µM
inactive: Potency [1] | Potency [3] | outcome [16] | Potency [17] | outcome [18] | Potency [19] | outcome [20] | Potency [5] | Potency [6] | Potency [8] | Potency [14] | Potency [13] | Potency [11]

O=C(O)c1cc(-c2ccc(F)cc2F)ccc1O
active: Potency [5] 34.7 µM | Potency [14] 9.44 µM
inactive: Potency [1] | Potency [6] | Potency [7] | Potency [8] | Potency [10] | Potency [13] | Potency [12]

CC(C)=CCNc1ncnc2c1ncn2[C@@H]1O[C@H](CO)[C@@H](O)[C@H]1O
active: Potency [1] 13.3 µM | Potency [2] 23.7 µM | Potency [7] 3.35 µM | Potency [13] 5.96 µM
inactive: Potency [5] | Potency [10] | Potency [14] | Potency [11]

CCCc1ccc(OCC(=O)N2CCN(C(=O)COc3ccc(CCC)cc3OC)CC2)c(OC)c1
inactive: Potency [1] | Potency [2] | Potency [5] | Potency [6] | Potency [9] | Potency [13] | Potency [11]
active: Potency [14] 16.8 µM

Sc1nc2ccccc2s1
inactive: Potency [1] | Potency [2] | Potency [4] | Potency [6] | Potency [7] | Potency [8] | Potency [9] | Potency [14] | Potency [13] | Potency [11]

COc1cccc2c1C(=O)c1c(O)c3c(c(O)c1C2=O)C[C@@](O)(C(C)=O)C[C@@H]3O[C@H]1C[C@H](N)[C@H](O)[C@H](C)O1
553 nM (active) and inactive: Potency [12]
active: Potency [4] 30.8 µM and 473 nM | Potency [6] 19.4 µM and 1.19 µM | Potency [7] 2.75 µM and 211 nM | Potency [10] 27.5 µM | Potency [13] 0.154 µM
inactive: Potency [1] | Potency [14]

CCCCC/C=C\C/C=C\CCCCCCCC(=O)O
inactive: Potency [1] | Potency [3] | Potency [4] | Potency [6] | Potency [7] | Potency [10] | Potency [11]
78.3 µM (active) and inactive: Potency [5]

Cc1ccc(O)c(O)c1
active: Potency [4] 47.2 µM | Potency [9] 47.2 µM | Potency [13] 13.3 µM
inactive: Potency [6] | Potency [7] | Potency [8] | Potency [14]

CN(C)CCN1CCN(c2cccc(Cl)c2)C1=O
inactive: Potency [1] | Potency [4] | Potency [5] | Potency [6] | Potency [7] | Potency [8] | Potency [9] | Potency [10] | Potency [11] | Potency [12]

COc1cc2nc(N3CCN(C(=O)c4ccco4)CC3)nc(N)c2cc1OC
inactive: activity change, negative = cytotoxicity [1] -9.47% [at 19 µM] | viability change, negative = cytotoxic [6] -2.7% [at 19 µM] | activity change, negative = cytotoxicity [7] -2.45% [at 19 µM] | activation [9] 0.371% [at 19 µM] | activation [11] -0.792% [at 19 µM]
